According to the supplement of paper PMC13380429:

Tests used:
[1] = test system: Vero E6 infected with SARS-CoV-2; test: morphology score (similarity to uninfected cells); higher = more like uninfected cells; details: 24 h
[2] = test system: Vero E6 infected with SARS-CoV-2; test: SARS-CoV-2 infection rate relative to infected DMSO; higher = more infection, active = 60 or less; details: 24 h

CCCCCCCCCCCCCCCCNc1ccc(C(=O)O)cc1 [cetaben] (10 µM)
morphology score [1]: 0.21
SARS-CoV-2 infection rate [2]: 91.5% (inactive)

O=C(c1ccc(Cl)o1)N1CC2CNCC2C1 (configuration not stated) (10 µM)
morphology score [1]: 0.187
SARS-CoV-2 infection rate [2]: 105% (inactive)

CN1[C@@H]2CC[C@H]1C[C@@H](OC(=O)C(CO)c1ccccc1)C2 (some centres not stated) (10 µM)
morphology score [1]: -0.21
SARS-CoV-2 infection rate [2]: 106% (inactive)

Clc1ccc(C2=CCC[C@H]3CC[C@@H]2N3)cn1 (10 µM)
morphology score [1]: -0.0924
SARS-CoV-2 infection rate [2]: 110% (inactive)

CC1=C(C(=O)OC(C)C)C(c2cccc([N+](=O)[O-])c2)C(C(=O)OC2CN(C(c3ccccc3)c3ccccc3)C2)=C(N)N1 (configuration not stated) [azelnidipine] (10 µM)
morphology score [1]: 0.295
SARS-CoV-2 infection rate [2]: 71.5% (inactive)

CN1CCN(C(=O)c2nc3ccc(Cl)cc3[nH]2)CC1 (10 µM)
morphology score [1]: 0.119
SARS-CoV-2 infection rate [2]: 108% (inactive)

O=C1CCC[C@@H]2[C@H]3CCC[N+]4([O-])CCC[C@@H](CN12)[C@@H]34 (some centres not stated) [oxymatrine] (10 µM)
morphology score [1]: -0.00407
SARS-CoV-2 infection rate [2]: 100% (inactive)

CCCCOc1ccc(C(=O)Nc2ccc(F)cc2F)cc1 (10 µM)
morphology score [1]: 0.18
SARS-CoV-2 infection rate [2]: 106% (inactive)

NC(=O)N1CCC(CC(=O)N2CCC([C@H]3c4ncc(Br)cc4CCc4cc(Cl)cc(Br)c43)CC2)CC1 [lonafarnib] (10 µM)
morphology score [1]: 0.736
SARS-CoV-2 infection rate [2]: 43.5% (active)

CC(C)[C@H]1CC[C@H](C(=O)N[C@H](Cc2ccccc2)C(=O)O)CC1 [nateglinide] (10 µM)
morphology score [1]: 0.0232
SARS-CoV-2 infection rate [2]: 94.5% (inactive)

COc1cc(N2CCN(C)CC2)ccc1Nc1nccc(-c2cn(C)c3cnccc23)n1 (0.833333 µM)
morphology score [1]: 0.377
SARS-CoV-2 infection rate [2]: 100% (inactive)
